# Source: PubChem BioAssay (several laboratories)
# The list is not random: actives were taken first. Their share in the collection is about 4.1%.
# BoNT-A LC inh2: blocks Botulinum neurotoxin A light chain protease. multiplex microsphere protease substrate cleavage, flow cytometry. inhibition, % at 10 µM. 360,000 tested, 0.17% active
# Autofluor counter: flagged as autofluorescent in microsphere protease counterscreen | compound autofluorescence counterscreen, microsphere flow cytometry; active compounds read high | fluorescence intensity (test concentration not listed) | 360,000 tested, 3.1% active | AID 624483; in the data active = fluorescence intensity above about 16000; inconclusive = no clear call, values can overlap the other calls
# Anthrax LF prot: blocks Bacillus anthracis lethal factor protease; P15917; multiplex microsphere protease cleavage assay, LF; inhibition, % at 10 µM; 360,000 tested, 0.12% active; AID 588501
# Target sequence (P15917 whole entry, looked up): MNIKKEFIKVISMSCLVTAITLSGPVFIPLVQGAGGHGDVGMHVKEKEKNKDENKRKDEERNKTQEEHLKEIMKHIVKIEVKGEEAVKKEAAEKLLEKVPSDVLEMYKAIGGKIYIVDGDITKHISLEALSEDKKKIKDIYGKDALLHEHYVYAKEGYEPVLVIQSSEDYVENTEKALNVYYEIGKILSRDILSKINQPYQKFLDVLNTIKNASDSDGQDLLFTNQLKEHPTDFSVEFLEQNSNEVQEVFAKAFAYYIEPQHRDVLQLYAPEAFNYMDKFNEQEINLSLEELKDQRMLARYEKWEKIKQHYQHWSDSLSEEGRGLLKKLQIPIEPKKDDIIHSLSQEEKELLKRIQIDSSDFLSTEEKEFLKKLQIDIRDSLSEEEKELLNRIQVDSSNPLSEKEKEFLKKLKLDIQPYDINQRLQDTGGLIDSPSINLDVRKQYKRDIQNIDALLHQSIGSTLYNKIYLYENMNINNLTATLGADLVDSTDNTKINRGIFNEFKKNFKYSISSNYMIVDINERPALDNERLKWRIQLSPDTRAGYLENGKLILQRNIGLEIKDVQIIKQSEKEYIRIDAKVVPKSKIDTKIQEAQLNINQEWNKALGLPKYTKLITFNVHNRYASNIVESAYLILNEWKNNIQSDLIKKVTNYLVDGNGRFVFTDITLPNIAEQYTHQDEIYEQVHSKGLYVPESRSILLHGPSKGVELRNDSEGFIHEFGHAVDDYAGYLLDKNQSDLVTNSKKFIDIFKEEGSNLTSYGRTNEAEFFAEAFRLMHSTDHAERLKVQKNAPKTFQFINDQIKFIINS
# VHR inh abs: inhibitors of human VHR1 phosphatase (DUSP3). inhibition, % at 13.3 µM. AID 1654. recombinant VHR phosphatase, pNPP absorbance. P51452. 290,000 tested, 0.52% active; in the data active = inhibition above about 50%
# BoNT F protease: inhibitors of Botulinum neurotoxin F light chain protease | inhibition, % at 10 µM | Multiplex microsphere protease cleavage assay, flow cytometry | 360,000 tested, 0.22% active | AID 588497; in the data active = inhibition above about 35%, passing the limit was not always enough; inconclusive = no clear call, values can overlap the other calls
# MazF activator: MazEF (E. coli) toxin RNase activation; 350,000 tested, 0.32% active; P0AE70; FAM/BHQ RNA-DNA oligo cleavage fluorescence, 5 h; activation, % at 20 µM; in the data active = activation above about 50%
# A number is an active result; – = inactive; ? = inconclusive; · = no result given. Rule as the data show it, unless noted: active = inhibition above about 30%; inconclusive = no clear call, values can overlap the other calls; inactive = below that.
SMILES,BoNT-A LC inh2,Autofluor counter,Anthrax LF prot,VHR inh abs,BoNT F protease,MazF activator
CCCc1cnc(Nc2nc(C(N)Cc3ccc(C(F)(F)F)cc3)cs2)nc1 (configuration not stated),–,–,–,·,–,·
COc1ccc(-c2cn(CCN)c(-c3ccncc3)n2)cc1,–,–,–,·,–,–
CC1=CC(C)(C)N2C(=O)C3(C(C#N)=C(N)OC4=C3C(=O)CCC4)c3c(C)c(C)cc1c32 (configuration not stated),–,17514,–,–,–,–
CC(=O)N(Cc1cc(=O)[nH]c2ccccc12)c1ccc(C)cc1,–,–,–,–,–,–
O=C1C2CC=CCC2C(=O)N1c1ccc(OCC(O)Cn2nnc3ccccc32)cc1 (configuration not stated),–,25583,–,–,–,–
CC(=O)Nc1cccc(NC(=O)CSc2nc(=O)n(CCN3CCOCC3)c3c2CCC3)c1,?,–,?,·,?,–
CSCC[C@H](NC(=O)OCc1ccccc1)C(=O)O,–,22450,–,–,–,–
Cc1ccc(Cl)cc1N1CCN(CC(=O)Nc2ccc3[nH]c(=O)[nH]c3c2)CC1,–,19567,–,–,–,–
Cc1cc(C)c(NC(=O)Cn2ncc3ccccc32)c(C)c1,–,–,–,57,?,–
O=C(NC1CCN(C(=O)Nc2ccccc2)CC1)C1CCCCC1,–,–,–,52,–,–
COc1ccc(-c2cc(=O)oc3cc(OCc4nn[nH]n4)ccc23)cc1,–,16695,–,–,–,–
O=C(c1ccc(Cl)c(S(=O)(=O)NCc2ccccc2)c1)N1CCN(c2ccccn2)CC1,–,18872,–,54,–,–
Cc1ccc(Cn2c(-n3nc(C)cc3C)nc3c2c(=O)[nH]c(=O)n3C)cc1,–,22348,–,–,–,–
CC(C)CC(=O)N1CCC(O)(CS(=O)(=O)Cc2ccc(Cl)cc2)CC1,–,–,–,–,–,–
O=C(N/N=C/C=C\c1ccccc1[N+](=O)[O-])c1cc(-c2ccc3ccccc3c2)n[nH]1,–,–,–,52,–,–
COC(=O)c1ccc(NC(=O)CSc2nnc(C)n2-c2ccccc2)cc1,–,19301,–,–,–,–
COCCn1c(SCC(=O)Nc2cccc(C)c2)nnc1C(C)C,–,–,–,–,–,–
COc1cc(OC)cc(C(=O)Nc2ccc(C(=O)NCC3CCCO3)cc2)c1 (configuration not stated),–,–,–,–,?,–
COc1cc(NC(=S)N2CCN(C/C=C/c3ccccc3)CC2)cc(OC)c1,–,–,–,–,–,–
COc1ccc(OCCNc2cc(Cl)ccc2[N+](=O)[O-])cc1,–,–,–,–,–,147
Cc1noc(NS(=O)(=O)c2ccc(NC(=O)c3ccccc3NS(=O)(=O)c3ccc(F)c(F)c3)cc2)c1C,–,–,–,·,–,–
Nn1c(SCC(=O)Nc2ccc(F)cc2)nnc1C1CCCCC1,?,21577,–,–,–,–
CN(C)C(=O)CSc1nnc(CCCCCNC(=O)OC(C)(C)C)o1,?,?,?,–,?,–
COc1cc(C(=O)NCc2nnc(SCC(=O)N3CCCCCC3)o2)cc(OC)c1OC,–,–,–,–,–,–
CCOC(=O)N1CCN(c2cc3[nH]c(=S)[nH]c3cc2F)CC1,–,21312,–,–,–,–
SMILES,BoNT-A LC inh2,Autofluor counter,Anthrax LF prot,VHR inh abs,BoNT F protease,MazF activator
CCNC(=O)COC(=O)C1CCC(=O)N(c2ccc(OC)cc2)C1c1ccc(OC)cc1 (configuration not stated),–,21386,–,–,–,–
COc1ccccc1OC(C)c1nnc(SCC(=O)Nc2c(C)n(C)n(-c3ccccc3)c2=O)n1-c1ccccc1 (configuration not stated),–,21279,–,–,–,–
COc1cccc(NC(=O)Nc2ccc3c(c2)N(C)C(=O)CS3)c1,–,–,–,–,–,–
O=C1CCCC2=C1C(c1ccccc1)C1=C(CCCC1=O)O2,·,·,·,–,·,·
COc1cc(C(=O)Oc2ccccc2OC(=O)c2cc(OC)c(OC)c(OC)c2)cc(OC)c1OC,–,–,–,·,–,–
CSc1nc(C)cc(OCCO)n1,–,–,–,–,–,–
O=C1CC(=O)N(c2cccc(Br)c2)C(=O)N1,–,–,–,–,–,–
CCSC1=C(C#N)C2(CCCCC2)C(C#N)C(=O)N1 (configuration not stated),?,20210,–,–,–,–
COc1cccc(C(=O)n2cnnc2N)c1OC,–,19978,–,–,–,–
CC1CCCCN1C(=O)Cn1c(=O)n(CCC(=O)NCc2ccco2)c(=O)c2sccc21 (configuration not stated),–,19227,–,–,–,–
CC(C)(C)[C@@H]1COC(=O)[C@H](Cc2ccc(F)cc2)C/C=C\C[C@@H](CC(=O)NCCO)C(=O)N1,–,–,–,·,–,–
COC(=O)c1sccc1-c1ccc(C(=O)Nc2cccnc2)o1,–,21993,–,–,–,–
COC(=O)[C@H](Cc1ccccc1)NC(=O)NCCC1=CCCCC1,?,24338,–,–,–,–
O=c1cnnc(SCCc2ccccc2)[nH]1,–,23384,–,–,–,–
O=C1CC(=O)N(c2ccc(Cl)cc2Cl)C(=O)N1,–,21690,–,–,–,–
O=P(Nc1c(Cl)cccc1Cl)(c1ccccc1)c1nc2c(s1)CCCC2 (configuration not stated),–,23723,–,–,–,–
COc1ccc(NC(=O)CSc2nnc(-c3ccccc3)n2N)cc1,–,–,–,–,–,–
COc1ccc(CN(C)C(=O)/C=C/[C@H]2O[C@@H](n3cnc4c(N)ncnc43)[C@H](O)[C@@H]2O)cc1OC,–,–,–,·,–,·
CCCc1nc2c3ccccc3ccn2c1CC(C)(C)C,–,–,–,·,–,·
Cc1ccc(C(=O)NCCN2CCC(n3c(=O)[nH]c4ccccc43)CC2)cc1F,–,–,–,·,–,·
C=Cc1ccc(Cn2c(C)c(C(=O)NCc3ccc(C#N)cc3)sc2=O)cc1,–,–,–,·,–,·
COc1ccc(S(=O)(=O)NC2CCCC2)c(OC)c1,–,–,–,–,–,–
c1ccc(-n2ncc3c(NCCCN4CCOCC4)ncnc32)cc1,–,18090,–,–,–,–
O=C1CC(N2CCN(c3ccc(Cl)c(Cl)c3)CC2)C(=O)N1 (configuration not stated),–,21082,–,–,–,–
O=C1C=C(c2ccc(F)cc2OCc2ccccc2)C[C@@H](c2ccc(Cl)cc2)C1,–,–,–,·,–,–
CNC(=O)COc1coc(CN2CCN(Cc3ccccc3)CC2)cc1=O,–,–,–,–,–,–
Cc1ccc2[nH]cc(C(=O)CN3CCN(c4ccccc4F)CC3)c2c1,–,19645,–,–,–,–
CC(C)CC(=O)[C@@H](O)Cc1ccc(O)cc1,–,–,–,·,–,·
O=C1CCC(C(=O)OCc2ccccc2)N1 (configuration not stated),–,24033,–,–,–,–
